The campaign covered roughly 68,000 compounds. About 2,700 (4%) showed an effect of 50% or more. The sample holds strong results, similar compounds and a random draw of the others, so the mix is not that of the screen.

This assay deals with Plasmodium berghei. The experiment in a line: Screen against P. berghei liver stage (PbLuc), transformed with Luciferase, at 2uM. To be noted: tested at 2 uM. The class given is functional, HepG2.
`Cc1ccc([C@]2(O)CC[C@H]3CN(Cc4cccnc4)C[C@H]32)nc1`: the INHIBITION came to 12.16%.

For `O=C(NC1CC1)[C@H]1CN(Cc2ccc3c(c2)OCO3)C[C@H]2OCC[C@@H]12`, the INHIBITION is given as -0.18%.

Consider `CC(C)N1CCN(c2ccc3ccc(C(=O)NC4CCCC4)cn23)CC1`, for which the INHIBITION is 50.17%.

`CCOCCN1CCN(Cc2nnc(C3CC3)o2)CC1C` (configuration not stated): the INHIBITION is on record as -19.75%.

With `COc1ccc(NC(=O)C2CC(=O)n3cnnc3S2)cc1` (configuration not stated), the INHIBITION is reported as 6.05%.

As to `CCN1C[C@H]2CCN(C(C)=O)CC[C@H]2S1(=O)=O`, the INHIBITION is recorded as 59.49%.

`Cc1nc(CN2CCCn3c(nc(Cn4cncn4)cc3=O)C2)cs1`: the INHIBITION was 37.6%.

In the case of `COC(=O)c1ccc(C(=O)NCc2ccc(Br)cc2)cn1`, the INHIBITION turned out to be 38.67%.

On to `Cc1nc(CCNC(=O)NCc2cccc(N(C)C)n2)cs1`, for which the INHIBITION was 53.45%.

Consider `Cc1ccc(N2C(=O)N[C@@H]3CCN(C(=O)C4CCCC4)[C@@H]3C2=O)cc1`, for which the INHIBITION came out at -28.91%.

With `COCC1Cn2nnc(-c3cnn(C)c3)c2CN1Cc1cccs1` (configuration not stated), the INHIBITION is given as -34.95%.

Consider `O=c1[nH]c2cn(-c3cccc(F)c3)c(=O)n2n1Cc1ccc(Cl)cc1`, for which the INHIBITION was 5.87%.

For the molecule `CC(=O)N1CCN(C(=O)Nc2ccccc2)CC2(CC(=O)N(C)C2)C1` (configuration not stated), the INHIBITION amounted to 7.88%.

As to `CSc1ccc(NC(=O)Cc2cccc(O)c2)nc1`, the INHIBITION is 55.36%.

With `Nc1nc(NCCc2[nH]nc3c2CCCC3)cc(N2CCOCC2)n1`, the INHIBITION worked out at 67.28%.

With `CC(C)(C)NC(=O)c1ccn(COc2c(Cl)cccc2Cl)n1`, the INHIBITION is given as 31.42%.

Regarding `CC1CCN(S(=O)(=O)c2cccn(CC(=O)NC3CCCC3)c2=O)CC1`, the INHIBITION is recorded as -1.71%.

For the molecule `O=C(c1ccc(-n2ccnc2)cc1)N1CCCC(n2ccnc2)C1` (configuration not stated), the INHIBITION turned out to be 28.87%.

For the molecule `CNC(=O)CN1CCOCC2(CCCN(Cc3ccc(F)cc3)C2)C1` (configuration not stated), the INHIBITION was 34.24%.

Regarding `CCc1ccsc1C(=O)N1CCN(CC(O)CC)CC1` (configuration not stated), the INHIBITION stood at 56.67%.

In the case of `F[C@@H]1CN(CC2CC2)C[C@@H]1OCc1nc2cnccc2[nH]1`, the INHIBITION is recorded as 25.94%.

For the molecule `C=C(C)COc1ccccc1C(=O)N(C)C(C)c1c(C)n[nH]c1C` (configuration not stated), the INHIBITION is 29.81%.

Turning to `CN(C(=O)COCc1ccccc1)C1CCN(CC2CCOC2)CC1` (configuration not stated), the INHIBITION worked out at -11.88%.

In the case of `Cc1ccc(C(CNCc2ncc[nH]2)N2CCOCC2)s1` (configuration not stated), the INHIBITION is listed as 6.4%.

Regarding `CS(=O)(=O)Cc1ccc(CNC(=O)c2cccnc2O)cc1`, the INHIBITION is given as -4.5%.

Regarding `Cc1nn(C)c(N(C)C)c1CNCC(O)c1ccccc1F` (configuration not stated), the INHIBITION is recorded as 49.9%.

For the molecule `O=C(COc1coc(CN2CCCCC2)cc1=O)NCc1ccccc1`, the INHIBITION amounted to -11.78%.

Take `Nc1nc2nc(C3CCCN(C(=O)c4cnccn4)C3)ccc2s1` (configuration not stated): the INHIBITION worked out at 46.98%.

Regarding `CCc1c(NCc2cccnc2)cnn1CC(C)C`, the INHIBITION is reported as -16.94%.

`COc1cccc(-c2noc(C3CCN(CC4CCCCC4)C3)n2)c1` (configuration not stated): the INHIBITION is recorded as 30.29%.

In the case of `OCCNc1cc(-c2ccccc2)ncn1`, the INHIBITION is reported as -7.01%.

As to `Cc1[nH]c2cc(C3CCN(C(=O)c4ccccn4)CC3)nn2c(=O)c1C`, the INHIBITION is given as 9.9%.

As for `CC(=O)N1[C@H](CN(C)C)C[C@@H]2CN(C(=O)Cc3cccs3)CC[C@@H]21`, the INHIBITION was 6.24%.

Consider `COCC(=O)NC[C@H]1C[C@@H]2CCN1C[C@@H]2c1cc(-c2cccs2)nn1C`, for which the INHIBITION is listed as 27.65%.

For the molecule `CCC(NC(=O)c1cnc(N(C)C)nc1C)c1ccc(S(C)(=O)=O)cc1` (configuration not stated), the INHIBITION turned out to be 70.81%.

In the case of `O=C(c1ccnnc1)N1CCN2C[C@H](OCc3ccccn3)C[C@H]2C1`, the INHIBITION was 26.94%.

Regarding `O=C(NC1CCCC1)C1CCN(c2cc(-n3ccnc3)ncn2)CC1`, the INHIBITION was found to be 70.33%.

As to `Cn1cc(-c2cc(C(F)F)n3nc(CCC(=O)O)nc3n2)cn1`, the INHIBITION worked out at 48.58%.

With `Cn1ccc(C(=O)NCc2ccc(N3CCCCC3)nc2)cc1=O`, the INHIBITION is 26.06%.

Consider `CCOCC(O)CN1CCN(C(=O)CC(C)C)CC1` (configuration not stated), for which the INHIBITION is on record as -38.96%.

As to `Cc1nc2cc(=O)[nH]n2c(C)c1CNC(=O)c1cnn(C(C)(C)C)c1`, the INHIBITION is listed as -46.8%.

For `Fc1ccc(CN2CCCC3(COCCN(Cc4c[nH]nn4)C3)C2)cc1` (configuration not stated), the INHIBITION came to 23.81%.

Consider `COCc1csc(NC(=O)NCc2ccccn2)n1`, for which the INHIBITION turned out to be -4.91%.

Regarding `CC(C)c1nc(C2CCCN2c2cnc3cc(F)c(F)cc3n2)no1` (configuration not stated), the INHIBITION came out at 55.43%.

As to `CC(C)[C@@H]1CN(C(=O)C2(c3ccccc3)CCN(C)CC2)C[C@H]1C(=O)O`, the INHIBITION is recorded as 31.51%.

With `Cc1ccc(C(=O)Oc2cc(=O)n3cccc(C)c3n2)cc1`, the INHIBITION was -38.95%.

`CN(C)S(=O)(=O)N1CCC2(CC1)CC(Oc1ccccn1)CO2` (configuration not stated): the INHIBITION was determined as 56.78%.

On to `COCc1cn(C2CCN(C(=O)Cc3ccsc3)CC2)nn1`, for which the INHIBITION stood at 53.98%.

For the molecule `CC(C)NC(=O)N1C[C@@H](F)[C@@H](OCc2nc3ccccc3o2)C1`, the INHIBITION amounted to 16.47%.

For `Cc1nc(C)n(C2CCCN(C(=O)CCCOc3ccccc3)C2)n1` (configuration not stated), the INHIBITION is listed as -17.71%.

Take `Cc1cc(CNCC2CNc3ccnn3C2)no1` (configuration not stated): the INHIBITION came to -10%.

With `O=S(=O)(CCNCc1cc(O)c2cc(F)ccc2n1)N1CCCC1`, the INHIBITION stood at -9.89%.

The values are drawn from ChEMBL document CHEMBL4513216, “Probing the Open Global Health Chemical Diversity Library for Multistage-Active Starting Points for Next-Generation Antimalarials” (ACS Infect Dis, 2020).
